Anthrax LF inh2: inhibitors of Bacillus anthracis lethal factor protease; inhibition, % at 10 µM; multiplex microsphere protease cleavage assay, LF; P15917; 360,000 compounds, 0.12% hits; further: plate controls were buffer without enzyme for full effect and enzyme alone for no effect
Target sequence (P15917 whole entry, looked up): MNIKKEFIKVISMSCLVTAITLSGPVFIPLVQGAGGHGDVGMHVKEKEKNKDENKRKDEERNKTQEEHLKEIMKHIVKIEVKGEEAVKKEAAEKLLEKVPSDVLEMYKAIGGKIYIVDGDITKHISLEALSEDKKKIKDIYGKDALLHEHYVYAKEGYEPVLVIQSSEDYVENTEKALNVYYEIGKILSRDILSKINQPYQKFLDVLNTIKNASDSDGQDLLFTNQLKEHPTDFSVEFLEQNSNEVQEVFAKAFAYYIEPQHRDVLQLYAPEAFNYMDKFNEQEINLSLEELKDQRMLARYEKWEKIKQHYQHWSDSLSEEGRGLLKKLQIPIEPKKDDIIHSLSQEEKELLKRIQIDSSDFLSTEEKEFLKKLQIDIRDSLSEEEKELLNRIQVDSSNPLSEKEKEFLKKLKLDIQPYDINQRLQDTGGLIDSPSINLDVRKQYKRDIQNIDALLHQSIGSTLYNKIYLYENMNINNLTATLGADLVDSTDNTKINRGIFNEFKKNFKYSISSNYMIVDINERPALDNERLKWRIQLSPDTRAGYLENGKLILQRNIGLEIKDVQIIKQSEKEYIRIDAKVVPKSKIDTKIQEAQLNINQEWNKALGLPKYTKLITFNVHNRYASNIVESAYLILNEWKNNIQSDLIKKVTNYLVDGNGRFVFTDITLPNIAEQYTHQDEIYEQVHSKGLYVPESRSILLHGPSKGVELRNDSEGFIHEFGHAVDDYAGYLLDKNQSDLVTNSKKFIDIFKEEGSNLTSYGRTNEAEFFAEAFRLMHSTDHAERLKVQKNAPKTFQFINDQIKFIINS
Bead autofluor: flagged as autofluorescent in microsphere protease counterscreen | 360,000 compounds, 3.1% hits | AID 624483 | fluorescence intensity (test concentration not listed) | compound autofluorescence counterscreen, microsphere flow cytometry; stronger effect = higher value; in the data active means fluorescence intensity above about 16000; inconclusive means no clear call, values can overlap the other calls
BoNT F protease: inhibitors of Botulinum neurotoxin F light chain protease; Multiplex microsphere protease cleavage assay, flow cytometry; inhibition, % at 10 µM; 360,000 compounds, 0.22% hits; in the data active means inhibition above about 35%, passing the limit was not always enough; inconclusive means no clear call, values can overlap the other calls; further: plate controls were buffer without enzyme for full effect and enzyme alone for no effect
TcdB GH inh: inhibitors of Clostridioides difficile toxin B glycohydrolase | 350,000 compounds, 0.24% hits | TcdB glycohydrolase enzymatic assay, plate reader | P18177 | inhibition, % at 9.99 µM; in the data active means inhibition above about 10%
BoNT A protease: BoNT A light chain protease inhibition; multiplex microsphere protease substrate cleavage, flow cytometry; inhibition, % at 10 µM; 360,000 compounds, 0.17% hits; AID 588499; further: plate controls were buffer without enzyme for full effect and enzyme alone for no effect
An asterisk follows results filed as active; ? = inconclusive; nt = no result given. Shown is part of a subset that was picked to be rich in hits. Unless noted, no stated cut-off is given here; in the data, active means inhibition above about 30%; inconclusive means no clear call, values can overlap the other calls; inactive means below that.

SMILES	Anthrax LF inh2	Bead autofluor	BoNT F protease	TcdB GH inh	BoNT A protease
CC(C)(C)[S@@](=O)N1Cc2cc(C(=O)N3CCCCC3)nc(-c3cccc(-c4ccc(C#N)cc4)c3)c2[C@H]1CCO	nt	nt	nt	0	nt
O=C(CC(O)(c1ccccc1)C(F)(F)C(F)F)c1cccs1 (stereo unspecified)	-1	20372*	-4	-1	?
COc1cc2c(cc1NC(=O)COc1ccccc1OC)oc1ccccc12	-1	20273*	0	nt	1
O=C(CCl)N1c2ccccc2Oc2ccc3ccccc3c21	35*	3811	11	-2	31*
COc1ccccc1CNC(=O)CCN1C(=O)COc2ccc(C)cc21	0	21217*	5	nt	?
COc1ccccc1Nc1nc2ccc(C)cc2cc1C#N	1	?	24	nt	6
CC1CCN(S(=O)(=O)c2ccc3c(c2)CCN3C(=O)CCC(=O)O)CC1	-2	21818*	9	nt	6
OC(COc1cccc2ccccc12)CN1CCN(c2ccc(Cl)cc2)CC1 (stereo unspecified)	-3	3947	35*	0	0
Cc1ccc(S(=O)(=O)Nc2ccc3c(c2)C(=O)N([C@H](C)CO)C[C@@H](C)[C@H](CN(C)C(=O)Nc2ccc(C(F)(F)F)cc2)O3)cc1	nt	nt	nt	0	nt
O=C(NCc1ccc2c(c1)OCO2)C1CCN(c2ncccn2)CC1	0	21984*	0	nt	?
CCCC(=O)Nc1nc2n(n1)C(c1ccccc1)CC(=O)N2 (stereo unspecified)	-1	17011*	0	nt	-2
Cc1cc(NC(=O)CSc2nnc(-c3ccco3)n2Cc2ccco2)no1	-10	19201*	3	nt	1
O=c1c2cc(F)ccc2sn1-c1ccccc1	4	2963	-4	-1	35*
Cc1ccc(S(=O)(=O)Nc2ccc3c(c2)C(=O)N([C@H](C)CO)C[C@H](C)[C@H](CN(C)C(=O)CCC(F)(F)F)OCCCC[C@@H](C)O3)cc1	nt	nt	nt	0	nt
COc1cc(/C=C(\C#N)C(=O)N2CCCCC2)ccc1O	9	3693	-16	14*	-3
CC(C)C(NC=C1C(=O)OC(C)(C)OC1=O)C(=O)O (stereo unspecified)	-2	16608*	-5	-1	?
COC(=O)C1CCN(C(=O)c2ccccc2NC(C)=O)CC1	-5	8333	4	nt	0
Cc1ccc(-n2c(C)cc(C(=O)COC(=O)C3=NNC(=O)CC3)c2C)cc1	-5	3267	4	nt	-1
CC(C)NC(=O)N(C)C[C@@H]1Oc2ccc(NC(=O)C3CC3)cc2CC(=O)N([C@@H](C)CO)C[C@@H]1C	nt	nt	nt	0	nt
COc1ccc(CC(=O)NC(C)c2nnc(SCCOc3ccc(OC)cc3)n2C)cc1 (stereo unspecified)	4	16217*	2	1	0
CC(=O)N(C)C[C@H]1Oc2ncc(C3=CCCC3)cc2C(=O)N([C@H](C)CO)C[C@@H]1C	nt	nt	nt	1	nt
c1cncc(-c2nn3c(Cn4nnc5ccccc54)nnc3s2)c1	0	16144*	3	3	1
CCOc1ccc2nc(N3CCC(C(=O)N4CCN(C5CCCCC5)CC4)CC3)sc2c1	4	5515	-2	-1	1
C/C(=N\O)c1ccc(N2C(=O)C3CC=C(Cl)CC3C2=O)cc1 (stereo unspecified)	-3	16899*	-4	nt	-2
O=C(Nc1nc(-c2ccccc2)cs1)C1CCCCN1S(=O)(=O)c1ccccc1 (stereo unspecified)	-8	?	-7	1	1
SMILES	Anthrax LF inh2	Bead autofluor	BoNT F protease	TcdB GH inh	BoNT A protease
O=C(C[C@H]1C=C[C@@H](NS(=O)(=O)c2ccc(F)cc2)[C@@H](CO)O1)N1CCC(Cc2ccccc2)CC1	nt	nt	nt	-2	nt
O=c1c2c([N+](=O)[O-])cc([N+](=O)[O-])cc2sn1-c1ccc(Br)cc1	-3	2407	8	nt	3
CCCN1CNC(=S)N(c2cccc(C)c2C)C1	-19	14518	22	nt	?
COc1ccc2nc(N3CCCC3)[nH]c2c1	0	24269*	-2	nt	?
Cc1ccc(-c2nc3cc(C)ccc3o2)cc1	-6	3240	2	nt	0
CCOC(=O)C1=C(c2ccccc2)Nc2ncnn2C1c1cc(OC)ccc1OC (stereo unspecified)	2	21867*	2	nt	1
Cc1cc(C(=O)N2CCN(Cc3ccccc3)CC2)ccc1[N+](=O)[O-]	-13	4324	-7	12*	-1
O=C(OCC(=O)N1CCN(C(=O)c2ccco2)CC1)c1cc(-c2cccc(Br)c2)nc2ccccc12	-3	24517*	-6	nt	-1
C[C@@H]1CCCCO[C@@H](CN(C)S(=O)(=O)c2ccccc2)[C@H](C)CN([C@@H](C)CO)C(=O)c2cc(NC(=O)C3CCCCC3)ccc2O1	nt	nt	nt	1	nt
Cc1nc(NC(=S)NC(=O)c2cccs2)sc1C(=O)N(C)C	0	22794*	-1	0	-2
COc1ccc(-c2cc(C(=O)Nc3ccccc3SC)no2)cc1OC	-3	23175*	-1	nt	2
COc1ccc(OC)c(NC(=O)c2ccc(S(=O)(=O)N3CCN(C)CC3)cc2)c1	-1	22427*	-2	nt	0
COc1ccc(NC(=O)N(C)C[C@@H]2Oc3cc(C#CCN(C)C)ccc3S(=O)(=O)N([C@@H](C)CO)C[C@H]2C)cc1	nt	nt	nt	1	nt
CCCNC(=O)[C@@H]1[C@@H](CO)[C@@H]2Cn3c(ccc(-c4ccccc4)c3=O)[C@@H]2N1C(=O)C1CCC1	nt	nt	nt	-3	nt
COc1ccc(S(=O)(=O)N(C)C[C@H]2OCCCC[C@H](C)Oc3ccc(NC(=O)NC4CCCCC4)cc3C(=O)N([C@H](C)CO)C[C@H]2C)cc1	nt	nt	nt	0	nt
CCOc1cc(NC(=S)Nc2ccccc2)c(OCC)cc1NC(=O)c1ccc(OC)cc1	-12	18966*	9	nt	6
O=C(CN1C(=O)NC2(CCc3ccccc32)C1=O)Nc1ccc(N2CCOCC2)cc1 (stereo unspecified)	-3	16378*	-3	nt	0
CCc1ccc(C(=O)OCC(=O)N(CC)c2c(N)n(Cc3ccccc3)c(=O)[nH]c2=O)cc1	-4	4008	-4	1	0
COc1ccc(CCN=CC2=C(O)CC(C)(C)CC2=O)cc1	0	4410	-12	nt	1
Cc1ccc(N=Nc2c(C)[nH]n(C(N)=S)c2=O)cc1C	0	2082	0	nt	2
Cc1c(NC(=O)/C(=C/c2cccs2)NC(=O)c2ccccc2)c(=O)n(-c2ccccc2)n1C	3	4356	-2	0	0
Cc1cc(C(=O)Nc2cccc3c2O[C@@H](CN(C)S(=O)(=O)c2ccc(Cl)cc2)[C@H](C)CN([C@@H](C)CO)C3=O)n(C)n1	nt	nt	nt	0	nt
COc1ccc(C#Cc2ccc3c(c2)O[C@H](CN(C)C(=O)c2ccccn2)[C@@H](C)CN([C@H](C)CO)S3(=O)=O)cc1	nt	nt	nt	0	nt
O=C(NCC1CCCC(CNC(=O)N2CCc3ccccc32)C1)N1CCc2ccccc21 (stereo unspecified)	-4	21215*	-1	nt	0
Cc1occc1-c1nnc(SCC(=O)Nc2ccccc2-c2ccccc2)n1C	2	4873	16	nt	1
CCCC(=O)Nc1ccc2c(c1)OC[C@@H](C)N(C(=O)C1CCCC1)C[C@@H](C)[C@@H](OC)CN(C)C2=O	nt	nt	nt	1	nt
CCOc1cc(/C=N/NC(=O)Cn2nc([N+](=O)[O-])cc2C)cc(Br)c1OCc1ccccc1C	0	16860*	-2	nt	-1
C=CCc1ccc2c(c1)OCO2	nt	nt	nt	1	nt
COc1ccc(CNc2oc(COc3ccc(Cl)cc3)nc2C#N)cc1	-3	20982*	-10	nt	-4
CCCCn1c(O)c(C(C)=NCCCN(CC)CC)c(=O)[nH]c1=O	-3	23379*	-4	nt	0

Compound activity: PubChem, several laboratories
